# Inconclusive results are not listed. A call without a number means that no potency is given here. Active and inactive are the calls of the source. Unless noted, calls come from the whole dose curve; as a rule, active = well fitted curve in the direction sought with a large enough effect; inconclusive = small, poorly fitted or top-dose-only effect, or another doubt; inactive = no such curve, though single readings can be large; an effect the other way counts as inactive or inconclusive.
# Experiments:
# [1] = qHTS for Inhibitors of the Aldehyde Dehydrogenase Family (ALDH1A2, ALDH1A3, ALDH2, ALDH3A1) (AID 2061307); settings: ALDH inhibition qHTS; series mostly up to 50.3 µM; note: nearly all actives have a fitted effect of over 50% in size
# [2] = target: Aldehyde dehydrogenase, mitochondrial (Homo sapiens) (UniProt P05091); experiment: qHTS for Inhibitors of the Aldehyde Dehydrogenase Family (ALDH2) Confirmatory screens (AID 2061303; active = well fitted inhibition curve with a large enough effect; title and protocol of this record describe different tests; note: nearly all actives have a fitted effect of over 45% in size); settings: ALDH inhibition qHTS; series mostly up to 45.4 µM
# [3] = target: Aldehyde dehydrogenase, mitochondrial (Homo sapiens) (UniProt P05091); experiment: qHTS for Inhibitors of the Aldehyde Dehydrogenase Family (ALDH2) Validation screens (AID 2061302; active = well fitted inhibition curve with a large enough effect; title and protocol of this record describe different tests); settings: ALDH inhibition qHTS; series mostly up to 42.6 µM
# [4] = target: Retinaldehyde dehydrogenase 3 (Homo sapiens) (UniProt P47895); experiment: qHTS for Inhibitors of the Aldehyde Dehydrogenase Family (ALDH1A3) Validation screen (AID 2061312); settings: ALDH1A3 enzyme inhibition qHTS validation, fluorescence; series mostly up to 42.4 µM; note: nearly all actives have a fitted effect of over 45% in size
# [5] = target: Aldehyde dehydrogenase, mitochondrial (Homo sapiens) (UniProt P05091); experiment: qHTS for Inhibitors of the Aldehyde Dehydrogenase Family (ALDH2) Primary screen (AID 2061308); settings: ALDH2 enzyme inhibition qHTS, 1536-well; series mostly up to 56 µM; note: nearly all actives have a fitted effect of over 55% in size
# [6] = target: Retinaldehyde dehydrogenase 3 (Homo sapiens) (UniProt P47895); experiment: qHTS for Inhibitors of the Aldehyde Dehydrogenase Family (ALDH1A3) Confirmatory screens (AID 2061311); settings: ALDH inhibition qHTS; series mostly up to 46 µM; note: nearly all actives have a fitted effect of over 60% in size
# [7] = target: Retinal dehydrogenase 2 (Homo sapiens) (UniProt O94788); experiment: qHTS for Inhibitors of the Aldehyde Dehydrogenase Family (ALDH1A2) Confirmation screens (AID 2061314); settings: ALDH1A2 enzyme inhibition qHTS confirmation; series mostly up to 45.9 µM; note: nearly all actives have a fitted effect of over 65% in size
# [8] = target: Retinaldehyde dehydrogenase 3 (Homo sapiens) (UniProt P47895); experiment: qHTS for Inhibitors of the Aldehyde Dehydrogenase Family (ALDH1A3) Primary screen (AID 2061315); settings: ALDH inhibition qHTS; series mostly up to 56 µM
# [9] = target: Aldehyde dehydrogenase 1A1 (Homo sapiens) (UniProt P00352); experiment: qHTS for Inhibitors of the Aldehyde Dehydrogenase Family (ALDH1A1) Confirmatory screens (AID 2061316); settings: ALDH inhibition qHTS; series mostly up to 47.3 µM; note: nearly all actives have a fitted effect of over 65% in size
# [10] = BET inhibitor-based combinations targeting novel dependencies in MECOM-rearranged (r) AML: SET-2 cell line (AID 2202231); settings: SET-2 AML cells viability, CellTiter-Glo luminescence, 48 h; viability: active compounds read low, concentration not given here; note: nearly all actives have a fitted effect of over 35% in size; note: potency is the fitted concentration of half-maximal effect
# Summary of the method: (§1)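 Each compound was tested at eleven concentrations on cells seeded at 500/well. After two days' incubation, ATP-based luminescence reported viability; responses relative to DMSO and blank wells yielded AUC and cell-line-centred Z-AUC.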
# [11] = BET inhibitor-based combinations targeting novel dependencies in MECOM-rearranged (r) AML: OCI-AML3 cell line (AID 2202232); settings: CellTiter-Glo luminescence, 48 h; Potency: OCI-AML3 viability; series mostly up to 46 µM; note: potency is the fitted concentration of half-maximal effect; nearly all actives have a fitted effect of over 35% in size
# Summary of the method: as §1
# [12] = BET inhibitor-based combinations targeting novel dependencies in MECOM-rearranged (r) AML: MV-4-11 cell line (AID 2202233); settings: MV-4-11 AML viability, CellTiter-Glo luminescence, 48 h; series mostly up to 46 µM; note: nearly all actives have a fitted effect of over 45% in size; note: potency is the fitted concentration of half-maximal effect
# Summary of the method: (§2)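 First, 500 cells per well were seeded; next, drugs were pinned as 11-point doses; then plates sat 48 hr in the incubator; finally CellTiter-Glo was added and luminescence read, with AUC and Z-AUC computed.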
# [13] = BET inhibitor-based combinations targeting novel dependencies in MECOM-rearranged (r) AML: UCSD-AML1 cell line (AID 2202235); settings: UCSD-AML1 AML cells viability, CellTiter-Glo, 48 h; series mostly up to 46 µM; note: nearly all actives have a fitted effect of over 40% in size; note: potency is the fitted concentration of half-maximal effect
# Summary of the method: as §2
# [14] = BET inhibitor-based combinations targeting novel dependencies in MECOM-rearranged (r) AML: AML-191 cell line (AID 2202236; note: nearly all actives have a fitted effect of over 35% in size); settings: AML-191 viability, CellTiter-Glo luminescence, 48 h; series mostly up to 46 µM
# Summary of the method: as §1
smiles,measurement,setting,value
Oc1ccc(C2=CCNCC2)cc1O,Potency,[1],inactive
CN(Cc1ccccc1)C[C@H]1CN2CC[C@H]1C[C@@H]2CNC(=O)c1ccc(C(F)(F)F)cc1,Potency,[2],inactive
C=C(C)[C@H]1CN[C@H](C(=O)O)[C@H]1CC(=O)O,Potency,[3],inactive
same,Potency,[4],inactive
COC(=O)C1=CCCN(C)C1,Potency,[3],inactive
same,Potency,[4],inactive
CCN1C[C@]2(COC(=O)c3ccccc3N3C(=O)C[C@H](C)C3=O)CC[C@H](OC)[C@@]34[C@@H]5C[C@H]6[C@H](OC)[C@@H]5[C@](O)(C[C@@H]6OC)[C@](O)([C@@H](OC)[C@H]23)[C@@H]14,Potency,[2],inactive
same,Potency,[1],inactive
same,Potency,[5],inactive
same,Potency,[6],inactive
same,Potency,[7],inactive
same,Potency,[8],inactive
same,Potency,[9],inactive
NC(N)=NOCCC(N)C(=O)O (stereo unspecified),Potency,[3],inactive
same,Potency,[4],inactive
C/C(=C\c1csc(C)n1)[C@@H]1C[C@@H]2O[C@@H]2CCC[C@H](C)[C@H](O)[C@@H](C)C(=O)C(C)(C)[C@@H](O)CC(=O)O1,Potency,[10],33.2 nM (active)
same,Potency,[11],20.9 nM (active)
same,Potency,[12],33.2 nM (active)
same,Potency,[13],18.6 nM (active)
CC1=C2C[C@H]3[C@@H](CC=C4C[C@@H](O)CC[C@@]43C)[C@@H]2CC[C@]12O[C@@H]1C[C@H](C)CN[C@H]1[C@H]2C,viability,[10],113% (inactive)
same,Potency,[12],inactive
same,Potency,[13],inactive
same,Potency,[14],inactive
Cc1ccccc1C(=O)N1CCc2cc(N3CCC(NC(=O)Cc4ccccc4)C3)ccc21 (stereo unspecified),Potency,[5],inactive
same,Potency,[8],inactive
CC(C)=CCC[C@]1(C)C=Cc2c(O)c3c(c(CC=C(C)C)c2O1)O[C@]12C(=C[C@@H]4CC1C(C)(C)O[C@@]2(C/C=C(/C)C(=O)O)C4=O)C3=O,Potency,[5],inactive
same,Potency,[8],inactive
CCOc1ccc(CCNC(=O)c2cc3cnccc3n2Cc2cccc(C)c2)cc1OCC,Potency,[5],inactive
same,Potency,[8],inactive
CCOc1ccc(CCNC(=O)c2ccccc2)cc1OCC,Potency,[5],inactive
same,Potency,[8],inactive
OC(CNc1ccccc1)Cn1c2ccc(Br)cc2c2cc(Br)ccc21 (stereo unspecified),Potency,[5],inactive
same,Potency,[8],inactive
CC(C)C(=O)O[C@H]1[C@@H]2[C@H](C)C(=O)O[C@@H]2C[C@@H](C)[C@@H]2C=CC(=O)[C@]21C,Potency,[5],inactive
same,Potency,[8],inactive
O=S(=O)(Nc1ccccc1)c1ccc(NCc2ccc(Br)cc2O)cc1,Potency,[5],inactive
same,Potency,[8],inactive
N#Cc1ccc(NC(=O)Nc2nnc(-c3ccncc3)s2)cc1C(F)(F)F,Potency,[5],inactive
same,Potency,[8],inactive
COC(=O)c1ccc(O)c2ncc(N3CCN(C)CC3)cc12,Potency,[5],inactive
same,Potency,[8],inactive
O=C(NCCN1CCC2(CC1)C(=O)NCN2c1cccc(F)c1)c1ccc2ccccc2c1,Potency,[5],inactive
same,Potency,[8],inactive
CN1Cc2c(ccc3c2OCO3)[C@@H]2[C@H]1c1cc3c(cc1C[C@@H]2O)OCO3,Potency,[5],inactive
same,Potency,[8],inactive
CCOc1ccc(CCNC(=O)c2ccc(Oc3ccccc3)cc2)cc1OCC,Potency,[5],inactive
same,Potency,[8],inactive
COC1CC(O[C@H]2CC[C@@]3(C)C(CCC4C3CC[C@]3(C)[C@@H](C5=CC(=O)OC5)CC[C@]43O)C2)OC(C)C1O (stereo partly specified),Potency,[5],inactive
same,Potency,[8],inactive
O=C(Nc1ncc(Cc2ccc(C(F)(F)F)cc2)s1)c1cn(-c2ccccc2)cn1,Potency,[5],inactive
same,Potency,[8],inactive
C[C@]12CC[C@H](O)C[C@H]1CC[C@@H]1[C@@H]2[C@H](O)C[C@]2(C)[C@@H](c3ccc(=O)oc3)CC[C@]12O,Potency,[5],inactive
same,Potency,[8],inactive
COC1CC(O[C@H]2CC[C@@]3(C)C(CCC4C3CC[C@]3(C)C(C5=CC(=O)OC5)CCC43O)C2)OC(C)C1OC1OC(COC2OC(CO)C(O)C(O)C2O)C(O)C(O)C1O (stereo partly specified),Potency,[5],inactive
same,Potency,[8],inactive
C[n+]1cc(P(=S)(c2ccccc2)c2ccccc2)n2ccccc21,Potency,[5],inactive
same,Potency,[8],inactive
CCc1nn2c(=O)c(F)c(N3CCNCC3)nc2s1,Potency,[5],inactive
same,Potency,[8],inactive
COc1ccc(CCNCc2ccc(OC)c3ccccc23)cc1,Potency,[5],inactive
same,Potency,[8],inactive
